Unmarked numbers belong to inactive results. Results filed as inconclusive are left out. Where a call stands in place of a potency, no number is given. Calls of active or inactive are those of the source. Unless noted, calls come from the whole dose curve; as a rule, active = well fitted curve in the direction sought with a large enough effect in the repeat runs; inconclusive = weak or mixed curves; inactive = no such curve, though single readings can be large; an effect the other way counts as inactive or inconclusive.
Legend:
[1] = qHTS assay to identify small molecule antagonists of the estrogen related receptor (ERR) signaling pathway from Tox21 library - cell viability counter screen (AID 1224834); note: nearly all actives have a fitted effect of over 30% in size; note: potency is the fitted concentration of half-maximal effect
In short: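 ERR cells, 2,000/well; 6 h settle at 37 C/5% CO2; pin-tool compound transfer in DMSO; 17.5 h at 37 C; CellTiter-Fluor, 30 min; fluorescence intensity.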

[2] = molecular target: Luciferin 4-monooxygenase (Photinus pyralis) (UniProt P08659); test: qHTS assay to identify small molecule inhibitors of firefly luciferase (AID 1224835); note: nearly all actives have a fitted effect of over 25% in size; note: potency is the fitted concentration of half-maximal effect
In short: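 Biochemical qHTS: compounds run as interplate titrations against purified firefly enzyme, with D-luciferin and ATP each at its KM concentration. Light output recorded by CCD imaging.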

[3] = qHTS assay to identify small molecule agonists of the constitutive androstane receptor (CAR) signaling pathway - cell viability counter screen (AID 1224836); note: nearly all actives have a fitted effect of over 45% in size
In short: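 HepG2 cells stably carrying hCAR and a CYP2B6-2.2kb reporter were plated 4 h, then given compounds at 15 concentrations plus PK11195 (final 0.75 uM). After 23 h at 37 C, viability was read by CellTiter-Fluor fluorescence.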

[4] = molecular target: Nuclear receptor subfamily 1 group I member 3 (Homo sapiens) (UniProt Q14994); test: qHTS assay to identify small molecule antagonists of the constitutive androstane receptor (CAR) signaling pathway (AID 1224838); note: nearly all actives have a fitted effect of over 40% in size
In short: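 Antagonist mode used CITCO at a final 50 nM to activate CAR in human hepatoma HepG2 cells carrying stable hCAR and a 2.2 kb CYP2B6 promoter-luciferase construct. Compounds were tested at 15 concentrations over 24 h, with luminescence as the end point.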

[5] = qHTS assay to identify small molecule antagonists of the estrogen related receptor signaling pathway with the pleiotropic PPARgamma coactivator (PGC) from Tox21 10K library - cell viability counter screen (AID 1224840; active = well fitted cell-killing curve with a large enough effect in the repeat runs, not every such curve was filed as active; note: nearly all actives have a fitted effect of over 40% in size)
In short: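 Multiplexed viability counter screen in the PGC/ERR cell line: cells treated with DMSO-dissolved compounds for 17.5 hours at 37 C, then viability measured as CellTiter-Fluor fluorescence.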

[6] = molecular target: Thyrotropin receptor (Homo sapiens) (UniProt P16473); test: qHTS assay to identify small molecule agonists of the thyroid stimulating hormone receptor (TSHR) signaling pathway (AID 1224843; calls by dose curve; note: nearly all actives have a fitted effect of over 45% in size)
In short: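 HEK293/TSHR, 800 cells/well; cpd 30 min RT; add cAMP-d2 + anti-cAMP-cryptate, 1 h RT; fluorescence read on plate reader. 15-pt titration, n=3.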

[7] = qHTS assay to identify small molecule agonists of the hypoxia (HIF-1) signaling pathway - cell viability counter screen (AID 1224844; calls by dose curve; note: nearly all actives have a fitted effect of over 50% in size; note: potency is the fitted concentration of half-maximal effect)
In short: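 Cytotoxicity was measured in parallel with the HRE-driven beta-lactamase readout: after 17 hrs of compound exposure at 37C, HRE-bla ME-180 cells received CellTiter-Glo and luminescence was recorded 30 min later.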

[8] = qHTS assay to identify small molecule agonists of H2AX (AID 1224845; active = well fitted activation curve with a large enough effect in the signal ratio in the repeat runs, not every such curve was filed as active; the % refers to the signal ratio; note: potency is the fitted concentration of half-maximal effect)
In short: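 Wild-type CHO-K1 cells, plated overnight, exposed 3hr at 37C to 15 concentrations (0.76% DMSO final). Lysed, then HTRF anti-pH2AX (S139) cryptate and anti-H2AX-d2 antibodies, 24 hr room temperature; 665/620 nm emission read.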

[9] = qHTS assay to identify small molecule agonists of the hypoxia (HIF-1) signaling pathway (AID 1224846; active = well fitted activation curve with a large enough effect in the signal ratio in the repeat runs, not every such curve was filed as active; the % refers to the signal ratio)
In short: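 Compounds from the Tox21 10K library, dissolved in DMSO, are tested for induction of a hypoxia response element–controlled beta-lactamase reporter in ME-180 cells. Exposure lasts 17 hrs at 37C after a 5 hr settling period, followed by CCF4-AM FRET substrate.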

[10] = qHTS assay to identify small molecule agonists of H2AX - cell viability counter screen (AID 1224847; calls by dose curve; note: nearly all actives have a fitted effect of over 30% in size; note: potency is the fitted concentration of half-maximal effect)
In short: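 Wild-type CHO-K1 cells (10% FBS medium) were plated overnight at 37C, exposed to compounds at 15 concentrations for 3 hr at 37C (0.76% DMSO final), and viability was read as CellTiter-Glo luminescence after 30 min at room temperature.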

[11] = qHTS RealTime-Glo MT Cell Viability Assay in HepG2 cells - 24 hour (AID 1224867); note: nearly all actives have a fitted effect of over 50% in size
In short: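 Compound treatment began 5 h after plating HepG2 cells (600/well) with NanoLuc luciferase and prosubstrate. Plates stayed at 37 C for 40 h; luminescence was captured at six time points, 0 h through 40 h.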

[12] = qHTS RealTime-Glo MT Cell Viability Assay in HEK293 cells - 32 hour (AID 1224868); note: nearly all actives have a fitted effect of over 50% in size; note: potency is the fitted concentration of half-maximal effect
In short: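 Quantitative high-throughput screen of the Tox21 10K library in HEK293: cells and RealTime-Glo reagents plated together, compound added at 5 h, luminescence monitored through 40 h at 37 C.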

[13] = A CellTox Green Cytotoxicity Assay to monitor cytotoxicity in HEK293 cells - 0 hour (AID 1224869); note: nearly all actives have a fitted effect of over 50% in size
In short: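 Cells (HEK293, 600/well) and dye reagent are dispensed together. After 5 h at 37 C, 23 nL compound is pinned in. Plates stay at 37 C for 40 h with fluorescence read at 0h, 8h, 16h, 24h, 32h and 40h.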

[14] = qHTS RealTime-Glo MT Cell Viability Assay in HepG2 cells - 40 hour (AID 1224870); note: nearly all actives have a fitted effect of over 50% in size
In short: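 HepG2 cells (600/well) mixed with RealTime-Glo MT reagent, settled 5 h at 37 C/5% CO2 before compound addition. Nonlytic NanoLuc luminescence from viable-cell prosubstrate reduction read repeatedly during 40 h treatment at 37 C.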

[15] = molecular target: Nuclear receptor subfamily 1 group I member 3 (Homo sapiens) (UniProt Q14994); test: qHTS assay to identify small molecule agonists of the constitutive androstane receptor (CAR) signaling pathway (AID 1224839); note: nearly all actives have a fitted effect of over 15% in size; note: potency is the fitted concentration of half-maximal effect
In short: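 HepG2 cells stably expressing hCAR and a CYP2B6-2.2kb luciferase reporter were treated with compounds at 15 concentrations plus 0.75 uM PK11195 (final) for 24 h at 37 C; luminescence was read after ONE-Glo addition.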

[16] = qHTS assay to identify small molecule antagonists of the estrogen related receptor signaling pathway with the pleiotropic PPARgamma coactivator (PGC) from Tox21 10K library (AID 1224841; call rule not given here)
In short: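 Steps: plate 2,000 PGC/ERR cells per well; incubate 6 h at 37 C with 5% CO2; transfer compounds from DMSO stocks by pin tool; incubate 18 h at 37 C; add One-Glo; measure luminescence 30 min later.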

[17] = qHTS assay to identify small molecule agonists of the estrogen related receptor signaling pathway with the pleiotropic PPARgamma coactivator (PGC) from Tox21 10K library (AID 1224842); note: nearly all actives have a fitted effect of over 15% in size
In short: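 PGC/ERR reporter cell line, 2,000 cells per well, incubated 6 h at 37 C before 23 nL compound in DMSO was added. After 18 h at 37 C, One-Glo luminescence read following 30 min at room temperature.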

[18] = qHTS assay to identify small molecule agonists of the estrogen related receptor (ERR) signaling pathway from Tox21 library (AID 1224849; calls by dose curve; note: nearly all actives have a fitted effect of over 15% in size); details: ERR reporter cell line, ONE-Glo luciferase, 18 h; at 92.4 µM (top of the series) unless noted
In short: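 Cells carrying the ERR reporter were plated and allowed to settle for 6 h, exposed to library compounds for 18 h at 37 C, then lysed with ONE-Glo and luminescence measured.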

[19] = qHTS assay to identify small molecule antagonists of the constitutive androstane receptor (CAR) signaling pathway - cell viability counter screen (AID 1224837); note: nearly all actives have a fitted effect of over 45% in size
In short: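 Viability was measured with CellTiter-Fluor in a HepG2 line carrying stably transfected hCAR and a CYP2B6-2.2kb construct. Cells were exposed for 23 hr at 37 C to 15 compound concentrations with 50 nM CITCO as agonist.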

[20] = qHTS assay to identify small molecule antagonists of the estrogen related receptor (ERR) signaling pathway from Tox21 library (AID 1224848); note: nearly all actives have a fitted effect of over 50% in size
In short: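 Compounds dissolved in DMSO are pin-transferred onto ERR reporter cells (2,000 per well) that have settled for 6 h at 37 C. Plates then incubate 18 h at 37 C before ONE-Glo luciferase reagent and a luminescence read 30 min later.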

Chain of Nuclear receptor subfamily 1 group I member 3 (Homo sapiens) (Q14994 whole entry, looked up): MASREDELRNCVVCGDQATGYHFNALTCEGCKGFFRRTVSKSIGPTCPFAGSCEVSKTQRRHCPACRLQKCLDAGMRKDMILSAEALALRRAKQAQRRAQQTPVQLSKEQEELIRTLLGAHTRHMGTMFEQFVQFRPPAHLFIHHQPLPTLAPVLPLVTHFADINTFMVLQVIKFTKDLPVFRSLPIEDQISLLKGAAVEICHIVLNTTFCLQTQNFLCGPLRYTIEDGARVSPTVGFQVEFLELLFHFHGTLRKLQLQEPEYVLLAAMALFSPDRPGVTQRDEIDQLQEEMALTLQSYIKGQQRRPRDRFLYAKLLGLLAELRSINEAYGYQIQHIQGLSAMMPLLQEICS
Chain of Luciferin 4-monooxygenase (Photinus pyralis) (P08659 whole entry, looked up): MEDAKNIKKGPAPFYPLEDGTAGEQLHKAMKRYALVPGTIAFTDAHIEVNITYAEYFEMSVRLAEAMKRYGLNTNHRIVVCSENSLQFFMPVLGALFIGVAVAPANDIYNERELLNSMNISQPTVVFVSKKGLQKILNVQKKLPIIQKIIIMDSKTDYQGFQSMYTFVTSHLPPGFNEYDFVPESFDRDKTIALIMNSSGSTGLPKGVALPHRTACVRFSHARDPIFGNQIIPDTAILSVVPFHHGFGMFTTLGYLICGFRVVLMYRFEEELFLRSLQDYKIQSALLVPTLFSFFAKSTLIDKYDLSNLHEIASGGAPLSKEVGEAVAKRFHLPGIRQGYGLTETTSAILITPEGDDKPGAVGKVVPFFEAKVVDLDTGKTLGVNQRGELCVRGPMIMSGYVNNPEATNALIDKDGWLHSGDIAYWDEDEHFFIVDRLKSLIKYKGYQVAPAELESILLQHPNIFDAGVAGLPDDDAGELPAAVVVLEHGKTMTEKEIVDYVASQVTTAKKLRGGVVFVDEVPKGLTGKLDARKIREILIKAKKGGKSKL
Chain of Thyrotropin receptor (Homo sapiens) (P16473 whole entry, looked up): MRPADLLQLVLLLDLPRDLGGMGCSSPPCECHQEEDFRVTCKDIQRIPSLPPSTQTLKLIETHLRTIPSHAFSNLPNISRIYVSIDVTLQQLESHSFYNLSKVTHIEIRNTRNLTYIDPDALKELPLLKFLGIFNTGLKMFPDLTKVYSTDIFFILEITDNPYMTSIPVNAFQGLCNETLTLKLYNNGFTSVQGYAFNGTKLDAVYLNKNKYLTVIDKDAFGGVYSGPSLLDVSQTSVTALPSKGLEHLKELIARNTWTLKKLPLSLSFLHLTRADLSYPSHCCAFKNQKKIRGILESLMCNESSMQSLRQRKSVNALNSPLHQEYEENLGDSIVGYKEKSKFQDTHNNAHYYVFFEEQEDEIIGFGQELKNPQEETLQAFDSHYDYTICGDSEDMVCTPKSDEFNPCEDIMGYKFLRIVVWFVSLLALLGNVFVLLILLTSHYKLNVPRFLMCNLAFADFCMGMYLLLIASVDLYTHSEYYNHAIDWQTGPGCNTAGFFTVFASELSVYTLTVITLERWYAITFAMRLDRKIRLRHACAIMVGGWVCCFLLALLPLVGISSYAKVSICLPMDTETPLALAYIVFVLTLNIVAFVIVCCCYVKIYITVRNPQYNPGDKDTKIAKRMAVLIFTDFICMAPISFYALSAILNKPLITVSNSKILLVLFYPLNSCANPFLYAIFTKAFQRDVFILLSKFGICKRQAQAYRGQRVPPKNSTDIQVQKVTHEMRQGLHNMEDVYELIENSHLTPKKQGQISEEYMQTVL

Row | SMILES | Potency [1] | Potency [2] | Potency [3] | Potency [4] | Potency [5] | Potency [6] | Potency [7] | Potency [8] | outcome [9] | Potency [10] | Potency [11] | Potency [12] | Potency [13] | Potency [14] | Potency [15] | Potency [16] | outcome [17] | activity change, positive = activation [18] | Potency [19] | Potency [20]
1 | Cc1coc2c1CCC(C)C2 (stereo not given) | inactive | inactive | inactive | inactive | inactive | inactive | inactive | inactive | inactive | inactive | inactive | inactive | inactive | inactive |  |  |  |  |  | 
2 | Nc1cc2c3c(c1)C(c1ccccc1)=N[C@@H](NC(=O)c1cccnc1)C(=O)N3CC2 | inactive | inactive | inactive | inactive | inactive |  | inactive | inactive | inactive | inactive | inactive | inactive | inactive | inactive | inactive |  |  |  |  | 
3 | CNC(=O)Oc1ccccc1C1OCCO1 | inactive | inactive | inactive |  | inactive |  | inactive | inactive | inactive | inactive | inactive | inactive | inactive | inactive | inactive | inactive | inactive | 4.32% |  | 
4 | COc1ccc(C(=O)N2CCCC2=O)cc1 | inactive | inactive | inactive | inactive | inactive |  | inactive | inactive |  | inactive | inactive | inactive | inactive |  | inactive |  |  |  |  | 
5 | N#CCCC#N | inactive | inactive | inactive |  | inactive |  | inactive | inactive | inactive | inactive | inactive | inactive | inactive | inactive |  |  |  |  |  | 
6 | COC(C)(C)C | inactive | inactive | inactive |  |  | inactive | inactive | inactive | inactive | inactive | inactive | inactive | inactive |  |  |  |  |  | inactive | 
7 | CCOP(=O)(OCC)OP(=O)(OCC)OCC | inactive | inactive | inactive | inactive | inactive | inactive | inactive | inactive | inactive | inactive | inactive | inactive |  | inactive | inactive |  |  |  |  | 
8 | Nc1cnn(-c2ccccc2)c(=O)c1Cl | inactive | inactive | inactive | inactive | inactive | inactive | inactive | inactive | inactive | inactive | inactive | inactive | inactive | inactive | inactive |  |  |  |  | 
9 | CNC(=O)N(C)c1nc2ccccc2s1 | inactive | 35.6 µM (active) | inactive |  | inactive | inactive | inactive | inactive | inactive | inactive | inactive | inactive | inactive |  | 24.3 µM (active) | inactive |  | 89.8% (active) |  | inactive
10 | ClCC(Cl)(Cl)Cl | inactive | inactive | inactive | inactive | inactive |  | inactive | inactive | inactive | inactive | inactive | inactive | inactive | inactive | inactive |  |  |  |  | 
11 | Cc1cccc(C#N)c1 | inactive | inactive | inactive | inactive | inactive | inactive | inactive | inactive | inactive | inactive | inactive | inactive | inactive | inactive | inactive |  |  |  |  | 
12 | c1ccc(N2CCNCC2)cc1 | inactive | inactive | inactive | inactive | inactive | inactive | inactive | inactive | inactive | inactive | inactive | inactive | inactive | inactive | inactive |  |  |  |  | 
13 | C=C(C)[C@@H]1CC=C(C=O)CC1 | inactive | inactive | inactive |  |  | inactive | inactive |  | inactive | inactive | inactive | inactive | inactive | inactive |  | inactive | inactive | -5.19% | inactive | 
14 | CCOP(=S)(OCC)Oc1ncn(-c2ccccc2)n1 | inactive |  | inactive | inactive | inactive |  | inactive | inactive | inactive |  | inactive |  | inactive | inactive | 30.6 µM (active) |  |  |  | inactive | 
15 | CCNc1nc(NC(C)C)nc(OC)n1 | inactive | inactive | inactive |  |  | inactive | inactive | inactive | inactive | inactive | inactive | inactive | inactive | inactive |  | inactive | inactive | -0.534% |  | 
16 | C=CCC1=C(C)[C@@H](OC(=O)[C@@H]2[C@@H](C=C(C)C)C2(C)C)CC1=O | 54.5 µM (active) | inactive |  | inactive |  | inactive | 54.9 µM (active) | 56.6 µM (active) |  | 50.5 µM (active) |  | 13.8 µM (active) | inactive | inactive | 24.3 µM (active) |  | inactive | -64.6% | inactive | 
17 | COc1ncc(F)c2nc(S(=O)(=O)Nc3c(F)cccc3F)nn12 |  | inactive | inactive | inactive | inactive | inactive | inactive | inactive | inactive | inactive | inactive | inactive | inactive | inactive | inactive |  |  |  | inactive | 
18 | COc1ccc2c(c1OC)CN1CCc3cc4c(cc3C1C2)OCO4 (stereo not given) |  | inactive | inactive |  | inactive | inactive | inactive | inactive |  |  | inactive |  | inactive |  |  |  |  |  |  | 
19 | CC(CC(C#N)(c1ccccc1)c1ccccc1)N(C)C (stereo not given) |  | inactive |  | inactive | inactive | inactive |  | inactive | inactive | inactive | inactive |  | inactive | inactive | 27.2 µM (active) |  |  |  | inactive | 

Reference: PubChem BioAssay (Tox21)
